Test results reported in the supplement of paper PMC10849652.
About 7,900 targets were measured; listed, in parts, are those with a hit and a random draw of the rest. About 0.6% of all pairs of compound and target were hits. A number with no mark means an inactive call.

How the values were obtained:
Test in all cases: log2 fold change, soluble protein after heating vs DMSO (PISA); higher = thermal stabilisation; K562 cells, 10 uM, 30 min; active = over 0.2 and 3.5 SD of the protein, either way, in both replicates (recomputed)
erlotinib = compound: C#Cc1cccc(Nc2ncnc3cc(OCCOC)c(OCCOC)cc23)c1 [erlotinib]
Outline: (§1)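 Soluble protein was quantified by TMTpro 16plex LC-MS/MS after channel sums were equalised. It was obtained as the supernatant after 21,000xg for 90 min from pooled aliquots of K562 cells (2×10^6 cells/mL, 10 μM compound, 30 min) heated for 3 min across 48°C-58°C and extracted in PBS with 0.5% NP-40 at 4°C. Thermal stability values are relative to control samples and come from duplicates. They are given as log2 fold changes.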

[1] = compound: C/C(=N\NC(=O)C1=CC(=CC=C1)S(=O)(=O)N2CCOCC2)/C3=C(C=CC(=C3)Cl)O
Outline: as §1

[2] = compound: C1=CC(=C(C=C1Cl)C2=NC3=NC=CN=C3C(=N2)NC4=CC=NC=C4)F
Outline: as §1

[3] = compound: C1=CC(=CC=C1C2=NC3=C(N2)C=C(C=C3)C(=O)N)OC4=CC=C(C=C4)Cl
Outline: as §1

[4] = compound: C1=CC2=C(C=CC(=C2)/C=C\3/C(=O)NC(=NCC4=CC=CS4)S3)N=C1
Outline: as §1

[5] = compound: C1=CC2=NC=CN=C2C=C1/C=C/3\C(=O)NC(=O)S3
Outline: as §1

[6] = compound: C1=CC=C(C=C1)C2=NC(=C(N2)C3=CC=NC=C3)C4=CC(=C(C=C4)Cl)O
Outline: as §1

[7] = compound: C1=CC=C2C(=C1)C3=NNC4=CC=CC(=C43)C2=O
Outline: as §1

[8] = compound: C1CCN(C1)C(=O)NC2=CC=CC(=C2)NC3=NC=C(C(=N3)NCCC4=CN=CN4)Br
Outline: as §1

[9] = compound: C1CN(CCC1(CC2=CC=C(C=C2)Cl)N)C3=NC=NC4=C3C=CN4
Outline: as §1

IRAK-1-4 Inhibitor I = compound: C1COCCN1CCN2C3=CC=CC=C3N=C2NC(=O)C4=CC(=CC=C4)[N+](=O)[O-] [IRAK-1-4 Inhibitor I]
Outline: as §1

ibrutinib = compound: C=CC(=O)N1CCC[C@@H](n2nc(-c3ccc(Oc4ccccc4)cc3)c3c(N)ncnc32)C1 [ibrutinib]
Outline: as §1

[10] = compound: CC(=O)c1cnc2ccc(-c3cc(Cl)c(O)c(Cl)c3)nc2c1N[C@H]1CC[C@H](CN(C)C)CC1
Outline: as §1

ralimetinib = compound: CC(C)(C)Cn1c(N)nc2ccc(-c3[nH]c(C(C)(C)C)nc3-c3ccc(F)cc3)nc21 [ralimetinib]
Outline: as §1

[11] = compound: CC(C)(O)CC(=O)NCCn1ccc2ncnc(Nc3ccc(Oc4cccc(C(F)(F)F)c4)c(Cl)c3)c21
Outline: as §1

[12] = compound: CC(C)C1=C2N=C(C=C(N2N=C1)NCC3=CC=CC=C3)NCCCCCCN
Outline: as §1

[13] = compound: CC(C)C[C@@H](C=O)NC(=O)[C@H](CC(C)C)NC(=O)[C@H](CC(C)C)NC(=O)OCc1ccccc1
Outline: as §1

pinometostat = compound: CC(C)N(C[C@H]1O[C@@H](n2cnc3c(N)ncnc32)[C@H](O)[C@@H]1O)[C@H]1C[C@@H](CCc2nc3cc(C(C)(C)C)ccc3[nH]2)C1 [pinometostat]
Outline: as §1

[14] = compound: CC1=C(C(CC(=O)N1)C2=CC=C(C=C2)C(F)(F)F)C(=O)NC3=C(C=C4C(=C3)C=NN4)F
Outline: as §1

[15] = compound: CC1=C(C2=C(C=C1)C(=O)C3=CC=CC=C3N2CCCN)C
Outline: as §1

UniProt P05114, sequence (P05114 whole entry, looked up): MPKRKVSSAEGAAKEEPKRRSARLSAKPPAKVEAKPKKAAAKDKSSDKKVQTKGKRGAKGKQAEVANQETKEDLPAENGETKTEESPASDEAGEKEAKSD
UniProt Q9UJY4, sequence (Q9UJY4 whole entry, looked up): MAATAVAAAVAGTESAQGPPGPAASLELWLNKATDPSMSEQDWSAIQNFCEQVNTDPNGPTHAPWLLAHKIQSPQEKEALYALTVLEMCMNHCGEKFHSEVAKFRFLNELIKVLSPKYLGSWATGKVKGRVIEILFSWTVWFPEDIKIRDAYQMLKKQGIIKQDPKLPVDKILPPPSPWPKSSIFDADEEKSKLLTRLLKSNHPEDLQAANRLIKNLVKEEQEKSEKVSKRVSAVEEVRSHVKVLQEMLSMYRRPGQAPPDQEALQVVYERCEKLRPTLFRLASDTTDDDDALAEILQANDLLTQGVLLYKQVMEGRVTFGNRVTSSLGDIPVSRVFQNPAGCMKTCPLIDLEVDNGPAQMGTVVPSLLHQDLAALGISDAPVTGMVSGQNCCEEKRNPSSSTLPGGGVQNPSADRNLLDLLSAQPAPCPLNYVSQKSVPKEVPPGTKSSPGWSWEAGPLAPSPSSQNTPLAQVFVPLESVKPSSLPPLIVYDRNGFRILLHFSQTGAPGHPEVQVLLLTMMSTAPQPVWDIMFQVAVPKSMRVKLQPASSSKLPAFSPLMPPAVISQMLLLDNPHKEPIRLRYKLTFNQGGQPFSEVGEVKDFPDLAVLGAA
UniProt P22570, sequence (P22570 whole entry, looked up): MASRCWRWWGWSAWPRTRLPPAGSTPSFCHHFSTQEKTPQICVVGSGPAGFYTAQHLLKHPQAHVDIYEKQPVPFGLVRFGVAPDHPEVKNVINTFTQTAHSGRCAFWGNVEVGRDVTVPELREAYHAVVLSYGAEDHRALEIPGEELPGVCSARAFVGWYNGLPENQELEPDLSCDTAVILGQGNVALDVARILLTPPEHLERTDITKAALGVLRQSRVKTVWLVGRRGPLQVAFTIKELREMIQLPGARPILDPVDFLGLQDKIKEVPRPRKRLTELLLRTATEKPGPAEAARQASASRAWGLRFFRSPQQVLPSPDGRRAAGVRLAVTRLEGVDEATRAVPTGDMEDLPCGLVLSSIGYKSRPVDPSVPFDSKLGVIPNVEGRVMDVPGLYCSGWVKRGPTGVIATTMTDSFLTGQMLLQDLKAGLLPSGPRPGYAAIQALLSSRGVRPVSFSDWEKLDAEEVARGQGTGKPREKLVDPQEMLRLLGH
UniProt Q9BUP3, sequence (Q9BUP3 whole entry, looked up): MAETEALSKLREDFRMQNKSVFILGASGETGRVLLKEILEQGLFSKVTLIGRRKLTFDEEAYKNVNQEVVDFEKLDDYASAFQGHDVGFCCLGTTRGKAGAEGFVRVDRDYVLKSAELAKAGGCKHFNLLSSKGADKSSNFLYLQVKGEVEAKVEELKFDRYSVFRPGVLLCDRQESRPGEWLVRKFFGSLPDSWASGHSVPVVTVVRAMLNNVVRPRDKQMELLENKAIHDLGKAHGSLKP
UniProt Q12894, sequence (Q12894 whole entry, looked up): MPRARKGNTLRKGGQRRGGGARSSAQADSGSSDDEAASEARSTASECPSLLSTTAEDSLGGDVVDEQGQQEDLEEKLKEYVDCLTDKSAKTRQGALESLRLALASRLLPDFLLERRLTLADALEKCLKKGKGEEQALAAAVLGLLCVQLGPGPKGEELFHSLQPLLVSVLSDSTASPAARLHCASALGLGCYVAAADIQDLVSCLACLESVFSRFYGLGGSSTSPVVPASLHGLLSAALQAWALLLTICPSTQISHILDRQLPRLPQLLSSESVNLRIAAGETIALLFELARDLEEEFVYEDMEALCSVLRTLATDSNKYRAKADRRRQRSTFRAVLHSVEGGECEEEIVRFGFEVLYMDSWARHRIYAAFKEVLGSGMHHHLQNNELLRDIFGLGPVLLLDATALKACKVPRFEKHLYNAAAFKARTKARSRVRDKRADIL
UniProt P15976, sequence (P15976 whole entry, looked up): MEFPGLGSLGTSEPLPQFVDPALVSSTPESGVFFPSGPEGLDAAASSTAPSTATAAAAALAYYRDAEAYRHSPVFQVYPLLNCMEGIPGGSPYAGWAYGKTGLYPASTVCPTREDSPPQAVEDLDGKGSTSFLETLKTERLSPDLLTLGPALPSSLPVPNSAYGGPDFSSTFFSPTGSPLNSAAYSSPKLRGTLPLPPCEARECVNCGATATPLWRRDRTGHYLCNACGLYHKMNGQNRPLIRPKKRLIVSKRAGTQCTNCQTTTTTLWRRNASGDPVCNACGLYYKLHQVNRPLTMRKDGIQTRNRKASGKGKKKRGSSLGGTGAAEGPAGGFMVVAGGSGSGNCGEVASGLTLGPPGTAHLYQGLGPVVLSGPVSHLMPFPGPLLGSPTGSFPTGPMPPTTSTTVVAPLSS
UniProt Q5JWF2, sequence (Q5JWF2 whole entry, looked up): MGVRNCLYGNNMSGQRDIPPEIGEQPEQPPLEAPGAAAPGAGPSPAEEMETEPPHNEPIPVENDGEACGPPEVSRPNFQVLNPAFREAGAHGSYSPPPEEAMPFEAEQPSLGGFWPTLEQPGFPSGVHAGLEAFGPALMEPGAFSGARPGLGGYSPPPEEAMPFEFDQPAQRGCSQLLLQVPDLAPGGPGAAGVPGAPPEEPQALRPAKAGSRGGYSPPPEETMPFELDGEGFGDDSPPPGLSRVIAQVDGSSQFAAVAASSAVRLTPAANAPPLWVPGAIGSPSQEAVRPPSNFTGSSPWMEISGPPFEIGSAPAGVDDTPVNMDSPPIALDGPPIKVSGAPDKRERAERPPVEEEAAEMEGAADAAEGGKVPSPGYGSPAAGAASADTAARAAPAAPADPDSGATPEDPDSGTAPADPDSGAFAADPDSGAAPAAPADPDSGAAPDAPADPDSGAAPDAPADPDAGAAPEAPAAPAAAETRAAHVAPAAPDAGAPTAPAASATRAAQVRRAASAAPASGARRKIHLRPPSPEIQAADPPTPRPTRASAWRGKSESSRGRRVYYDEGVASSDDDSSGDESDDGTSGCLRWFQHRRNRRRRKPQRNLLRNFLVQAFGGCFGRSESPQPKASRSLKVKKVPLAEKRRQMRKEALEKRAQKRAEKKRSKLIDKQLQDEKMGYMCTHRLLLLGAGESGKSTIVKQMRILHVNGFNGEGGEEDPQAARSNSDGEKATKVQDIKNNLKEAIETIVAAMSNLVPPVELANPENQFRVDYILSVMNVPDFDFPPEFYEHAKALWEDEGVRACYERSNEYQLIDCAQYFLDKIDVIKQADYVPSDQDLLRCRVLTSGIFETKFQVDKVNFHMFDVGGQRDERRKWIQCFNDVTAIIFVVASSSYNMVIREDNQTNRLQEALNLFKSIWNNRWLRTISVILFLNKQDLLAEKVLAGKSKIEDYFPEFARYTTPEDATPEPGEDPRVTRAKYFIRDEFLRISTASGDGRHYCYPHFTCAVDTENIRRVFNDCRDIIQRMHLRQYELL
UniProt Q03014, sequence (Q03014 whole entry, looked up): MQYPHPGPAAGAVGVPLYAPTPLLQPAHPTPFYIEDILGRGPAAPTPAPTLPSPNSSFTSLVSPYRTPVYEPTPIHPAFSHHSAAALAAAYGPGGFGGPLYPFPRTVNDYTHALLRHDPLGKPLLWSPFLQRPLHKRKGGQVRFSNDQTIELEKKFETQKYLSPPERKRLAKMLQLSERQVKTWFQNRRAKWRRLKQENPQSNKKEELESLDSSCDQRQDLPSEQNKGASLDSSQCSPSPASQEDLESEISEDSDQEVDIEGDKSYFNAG
UniProt P54803, sequence (P54803 whole entry, looked up): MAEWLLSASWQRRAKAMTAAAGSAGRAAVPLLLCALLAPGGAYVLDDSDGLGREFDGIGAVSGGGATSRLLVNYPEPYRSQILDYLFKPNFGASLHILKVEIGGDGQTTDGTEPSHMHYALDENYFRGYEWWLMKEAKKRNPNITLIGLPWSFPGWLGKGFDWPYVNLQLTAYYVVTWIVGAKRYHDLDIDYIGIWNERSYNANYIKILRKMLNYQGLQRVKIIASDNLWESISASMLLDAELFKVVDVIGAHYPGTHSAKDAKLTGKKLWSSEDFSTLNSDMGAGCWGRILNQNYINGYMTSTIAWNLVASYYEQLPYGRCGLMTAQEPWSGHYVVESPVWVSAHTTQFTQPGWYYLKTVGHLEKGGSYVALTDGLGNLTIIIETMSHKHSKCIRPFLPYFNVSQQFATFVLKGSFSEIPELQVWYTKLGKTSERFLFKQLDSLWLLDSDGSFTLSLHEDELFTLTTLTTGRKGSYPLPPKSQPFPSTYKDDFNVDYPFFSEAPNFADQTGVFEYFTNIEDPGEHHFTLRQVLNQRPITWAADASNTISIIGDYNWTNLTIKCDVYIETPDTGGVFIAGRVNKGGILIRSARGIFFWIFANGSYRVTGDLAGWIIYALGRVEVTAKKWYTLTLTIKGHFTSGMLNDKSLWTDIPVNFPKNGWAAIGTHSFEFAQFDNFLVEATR
UniProt Q9BTY2, sequence (Q9BTY2 whole entry, looked up): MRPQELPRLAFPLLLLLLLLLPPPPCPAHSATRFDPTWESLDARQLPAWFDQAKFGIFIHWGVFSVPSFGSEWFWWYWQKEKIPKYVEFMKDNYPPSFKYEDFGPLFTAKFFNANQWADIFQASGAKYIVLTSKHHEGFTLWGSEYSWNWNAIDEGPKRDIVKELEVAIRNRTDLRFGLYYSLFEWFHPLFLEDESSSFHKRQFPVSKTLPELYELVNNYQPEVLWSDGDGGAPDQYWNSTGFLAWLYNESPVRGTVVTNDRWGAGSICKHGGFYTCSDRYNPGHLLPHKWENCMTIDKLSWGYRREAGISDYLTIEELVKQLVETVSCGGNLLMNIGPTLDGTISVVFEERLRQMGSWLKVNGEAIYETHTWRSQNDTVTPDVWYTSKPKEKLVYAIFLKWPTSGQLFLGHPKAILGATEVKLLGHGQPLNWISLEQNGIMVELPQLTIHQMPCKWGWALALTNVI
UniProt Q9H0R8, sequence (Q9H0R8 whole entry, looked up): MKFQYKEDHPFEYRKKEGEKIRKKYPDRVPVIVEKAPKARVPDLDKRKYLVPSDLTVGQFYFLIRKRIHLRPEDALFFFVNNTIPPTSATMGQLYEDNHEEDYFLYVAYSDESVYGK

| Target | log2 fold change (erlotinib) | log2 fold change [1] | log2 fold change [2] | log2 fold change [3] | log2 fold change [4] | log2 fold change [5] | log2 fold change [6] | log2 fold change [7] | log2 fold change [8] | log2 fold change [9] | log2 fold change (IRAK-1-4 Inhibitor I) | log2 fold change (ibrutinib) | log2 fold change [10] | log2 fold change (ralimetinib) | log2 fold change [11] | log2 fold change [12] | log2 fold change [13] | log2 fold change (pinometostat) | log2 fold change [14] | log2 fold change [15] |
| --- | --- | --- | --- | --- | --- | --- | --- | --- | --- | --- | --- | --- | --- | --- | --- | --- | --- | --- | --- | --- |
| GNAS (UniProt Q5JWF2) | 0.001 | 0.042 | -0.032 | 0.043 | 0.026 | 0.021 | 0.02 | 0.011 | -0.011 | 0.043 | -0.04 | 0.001 | -0.059 | 0.009 | 0.022 | 0.041 | -0.009 | 0 | -0.059 | 0.073 |
| HTATIP2 isoform 3 (UniProt Q9BUP3) | 0.016 | 0.112 | 0.016 | -0.02 | -0.143 | 0.005 | 0.012 | 0.033 | -0.039 | 0.005 | 0.007 | 0.003 | -0.034 | 0.077 | 0.651 (active) | -0.182 | -0.021 | 0.006 | -0.017 | 0.025 |
| GUK1 isoform 2 (UniProt Q16774) | 0.009 | 0.289 | 0.092 | 0 | 0.004 | 0 | -0.02 | 0.021 | -0.03 | 0.066 | -0.076 | -0.033 | -0.162 | 0.038 | -0.234 | -0.033 | 0.167 | -0.037 | -0.074 | 0.092 |
| FDXR isoform 7 (UniProt P22570) | 0.092 | 0.033 | 0.109 | -0.126 | 0.076 | -0.13 | 0.064 | 0 | 0.025 | 0.019 | 0.031 | 0.046 | -0.086 | -0.015 | -0.27 (active) | -0.091 | 0.015 | -0.024 | -0.033 | 0.125 |
| HMGN1 (UniProt P05114) | -0.069 | -0.114 | -0.011 | 0.066 | -0.114 | 0.045 | -0.062 | -0.059 | 0.029 | -0.028 | -0.006 | 0.049 | 0.064 | 0.032 | 0.166 | 0.148 | 0.042 | -0.022 | 0.014 | 0.294 (active) |
| GABARAPL1 isoform 2 (UniProt Q9H0R8) | 0.071 | -0.012 | -0.023 | -0.029 | 0.074 | -0.033 | -0.001 | 0.02 | -0.02 | 0.016 | 0.031 | -0.057 | -0.065 | -0.003 | -0.024 | -0.369 (active) | 0.092 | -0.044 | -0.047 | 0.023 |
| IFRD2 isoform 2 (UniProt Q12894) | 0.204 | -0.109 | 0.003 | 0.084 | 0.048 | 0.082 | -0.051 | 0.118 | 0.302 | 0.04 | 0.141 | 0.063 | 0.369 | -0.045 | 0.013 | 0.07 | 0.019 | 0.144 | -0.116 | -1.69 (active) |
| HBQ1 (UniProt P09105) | -0.007 | -0.021 | 0.33 (active) | 0.03 | 0.059 | 0.011 | 0.051 | -0.021 | -0.093 | 0.026 | 0.003 | 0.016 | 0.01 | -0.034 | -0.078 | 0.095 | -0.102 | 0.004 | 0.027 | 0.147 |
| HHEX (UniProt Q03014) | -0.043 | -0.206 | 0.069 | 0.044 | 0.008 | -0.022 | -0.044 | 0.037 | -0.004 | 0.022 | 0.045 | 0.059 | 0.005 | -0.059 | -0.064 | -0.113 | 0.189 | -0.075 | 0.086 | -0.074 |
| GTPBP6 (UniProt O43824) | -0.091 | -0.017 | -0.137 | 0.01 | 0.041 | 0.066 | -0.036 | -0.05 | 0.06 | 0.027 | -0.043 | -0.081 | 0.028 | 0.039 | 0.111 | 0.204 | 0.024 | 0.062 | 0.112 | 0.013 |
| GATA1 (UniProt P15976) | 0.05 | 0.024 | -0.021 | -0.015 | 0.032 | 0.028 | -0.021 | -0.083 | 0.031 | -0.004 | 0.038 | 0.015 | 0.051 | 0.041 | 0.027 | 0.047 | 0.088 | 0.027 | 0.081 | -0.368 (active) |
| GALC (UniProt P54803) | -0.023 | -0.002 | -0.051 | 0.041 | 0.009 | 0.028 | -0.017 | -0.011 | -0.032 | 0.08 | 0.053 | 0.017 | 0.016 | -0.012 | 0.041 | -0.122 | 0.05 | 0.067 | 0.035 | -0.003 |
| HIC2 (UniProt Q96JB3) | 0.128 | 0 | -0.17 | 0.028 | -0.159 | -0.08 | 0.012 | -0.266 | -0.023 | -0.09 | -0.073 | 0.123 | 0.024 | 0.218 | 0.065 | -0.07 | -0.03 | 0.143 | 0.015 | 0.088 |
| HMGCR isoform 3 (UniProt P04035) | -0.089 | 0.025 | -0.001 | 0.032 | -0.038 | 0.101 | -0.033 | -0.137 | -0.081 | 0 | 0.037 | -0.001 | 0.022 | -0.005 | -0.023 | 0.029 | 0.383 (active) | 0.014 | 0.011 | -0.044 |
| GGA2 (UniProt Q9UJY4) | 0.036 | -0.041 | -0.151 | 0.003 | 0.063 | 0.033 | -0.053 | -0.013 | 0.025 | -0.016 | 0.007 | -0.05 | -0.006 | -0.153 | -0.048 | -0.169 | 0.068 | -0.038 | -0.04 | 0.032 |
| FUCA2 (UniProt Q9BTY2) | -0.001 | -0.03 | -0.026 | 0.013 | 0.015 | 0.038 | 0.033 | 0.029 | 0.056 | 0.017 | -0.078 | 0.043 | -0.056 | 0.019 | 0.026 | -0.09 | -0.004 | 0.036 | -0.036 | -0.12 |
